High-throughput results: PubChem BioAssay, several laboratories
Wee1 degr inh – blocks degradation of human Wee1 kinase; reporter increase, % at 5 µM; AID 1321; actives 1.2% (n = 220,000); HeLa Luc-Wee1K328M stability, luciferase luminescence; 100% = proteasome inhibitor MG132 effect;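 active = activation above the mean of all tested compounds plus 3 SD, set per screening run, cut at about 8.8% in these data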;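 also: cells exposed to compound for 20 h before luminescence read; 0% = DMSO alone and 100% = MG132 at 30 µM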
Target sequence (P30291 whole entry K328M): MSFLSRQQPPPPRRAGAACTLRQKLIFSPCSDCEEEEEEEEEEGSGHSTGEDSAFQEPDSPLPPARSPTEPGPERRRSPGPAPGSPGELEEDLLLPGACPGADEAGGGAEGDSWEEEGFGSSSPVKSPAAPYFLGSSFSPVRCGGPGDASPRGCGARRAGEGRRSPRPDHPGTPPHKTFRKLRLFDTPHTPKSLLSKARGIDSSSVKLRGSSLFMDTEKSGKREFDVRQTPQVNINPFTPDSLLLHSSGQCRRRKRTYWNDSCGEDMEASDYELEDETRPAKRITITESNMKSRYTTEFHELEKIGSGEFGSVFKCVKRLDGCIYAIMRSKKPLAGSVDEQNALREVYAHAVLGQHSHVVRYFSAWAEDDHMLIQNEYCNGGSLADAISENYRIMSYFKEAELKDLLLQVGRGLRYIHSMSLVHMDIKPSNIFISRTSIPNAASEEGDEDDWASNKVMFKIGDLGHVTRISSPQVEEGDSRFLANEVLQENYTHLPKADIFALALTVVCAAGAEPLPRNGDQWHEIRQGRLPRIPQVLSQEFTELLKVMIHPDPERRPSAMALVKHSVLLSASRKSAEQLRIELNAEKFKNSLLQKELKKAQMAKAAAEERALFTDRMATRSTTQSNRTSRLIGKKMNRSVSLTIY
HIF activator – HIF pathway transcriptional activation; actives 0.32% (n = 300,000); AID 1910; activation, % at 7.5 µM (by protocol); U2OS HRE-luciferase reporter, luminescence; normalized: DMSO 0%, desferrioxamine 100%;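 active = mean activation of at least 10% of the iron chelator positive control signal, with at least half of replicates also reaching 10%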
KLF5 inh – inhibitors of KLF5 expression. DLD-1 KLF5 promoter-luciferase reporter, luminescence. inhibition, % at 5 µM. actives 0.23% (n = 290,000). AID 1700;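 active = inhibition above a per-plate limit of that plate's mean compound inhibition plus 3 SD, cut at about 60% in these data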;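 also: 0% = DMSO wells and 100% = LY294002 at 200 µM; higher means less KLF5 promoter-driven luciferase light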
aSyn UTR inh – MLPCN primary screen, SNCA 5' untranslated region; actives 0.82% (n = 300,000); AID 1813; alpha-synuclein 5'UTR reporter, inhibitor activity; inhibition, % (tested at 7.5 µM); in the data active = inhibition above about 60%;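 also: H4 neuroglioblastoma cells stably carrying SNCA 5'UTR luciferase fusion; 0% = DMSO wells and 100% = positive control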
Platelet DG rel – platelet dense granule release activity; inhibition, %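 (compounds screened at 7.5 µM in platelet-rich plasma)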; actives 0.22% (n = 300,000); human platelet-rich plasma, SFLLRN dense granule ATP release, luminescence;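 active = mean replicate score, as percent of positive control, at or above 50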
Wee1 degr conf – human Wee1 degradation inhibition, confirmation; shares compounds with Wee1 degr inh; HeLa Luc-Wee1K328M degradation, luminescence; vehicle 0%, proteasome-blocked wells 100%; activation, % at 5 µM; actives 4% (n = 1,100); in the data active = activation above about 8.9%
* = called active by the depositor; u = inconclusive; x = no result shown. Hits are enriched below; roughly 2.1% of the tested compounds scored in any of these assays.

SMILES	Wee1 degr inh	HIF activator	KLF5 inh	aSyn UTR inh	Platelet DG rel	Wee1 degr conf
CCOc1ccc(Cc2noc3c2C(=O)CCC3)cc1OCC	17*	0	6	-1	4	2
O=C(O)c1ccc(/C=N/Nc2ccc(C(F)(F)F)cn2)cc1	13*	2	-216	-172	6	-2
Cc1cccc(NC(=O)Nc2ccc(Oc3c(F)c(F)c(F)c(F)c3F)cc2)c1	-3	0	17	6	-10	x
Cc1ccc(-c2noc(-c3ccccc3F)n2)cc1	5	1	-115	-42	11	x
O=C(O)/C=C/c1cnn(-c2ccccc2)c1	15*	u	-54	2	-25	-5
CCN1C/C(=C/c2ccc(OC)c(O)c2)C(=O)/C(=C/c2ccc(OC)c(O)c2)C1	0	-7	27	116*	-1	x
CCc1cc(C(=O)N2CCCC(CO)(Cc3ccc(F)cc3)C2)n(C)n1 (centres undefined)	x	0	-1	-7	-4	x
CCCCOC(=O)c1ccccc1N1C(=O)C2C3CCC(C3)C2C1=O (centres undefined)	12*	-5	-17	1	16	-2
CC(C)(C)OC(=O)N1CCC[C@H]1C(=O)Nc1ccc(Br)cc1	x	-1	-2	-27	-2	x
Cc1ccc(NC(=O)c2ccccc2NC(=O)Cc2ccccc2)cc1	0	1	2	-6	-6	x
C/C(=N\OCc1ccc(C#N)cc1)c1ccccc1	1	5	-63	-120	9	x
CCCCOc1ccc(CNC(=O)NS(=O)(=O)c2ccc(OCC)cc2)cc1	13*	1	-13	16	4	3
COc1ccc(CNC(=O)CCS(=O)(=O)c2ccc3c(c2)oc(=O)n3C)cc1	x	-1	-5	21	7	x
COc1cc([N+](=O)[O-])ccc1NC(=O)CCCOc1cc(C)ccc1C	13*	0	-35	0	3	0
Cc1ccc(S(=O)(=O)c2cc(C)cc(S(=O)(=O)Nc3ccc(C(=O)O)cc3)c2C)cc1	x	-1	-1	11	1	x
O=C(NCc1ccco1)C1CCCN1C(=O)Nc1ccc(Br)cc1 (centres undefined)	x	1	-22	-5	3	x
CCn1cc(C(=O)OCC(=O)c2ccccc2)c(=O)c2ccc(C)nc21	12*	-1	-17	24	-2	-1
COc1ccccc1N=c1oc2cc(O)ccc2cc1C(=O)NCC1CCCO1 (centres undefined)	-1	-2	-52	15	2	x
C=C(C)CNC(=S)N/N=C/c1c(F)cccc1F	14*	1	-32	-34	3	0
CN(CCOc1ccccc1)C(=O)c1cc([N+](=O)[O-])cc([N+](=O)[O-])c1	17*	0	-21	9	-5	-3
CC1=CC(=C2C(=O)c3ccccc3C2=O)C=C(C)O1	-1	1	-40	-129	10	x
CC(C)NC(=S)N=Nc1c(O)[nH]c2ccc(C(C)C)cc12	15*	0	7	43	-2	0
Nc1ccc(C(=O)CC(=O)Nc2ccc(Cl)cc2)cc1	x	-1	-11	-12	19	x
CCOc1ccc(S(=O)(=O)N(C)c2ccc(OCC(=O)N3c4ccc(C)cc4C4CN(C)CCC43)cc2)cc1 (centres undefined)	13*	-1	-16	-16	0	0
COc1ccc(NC(=O)NC(=O)c2ccccc2)cc1	x	4	-152	-221	20	x
SMILES	Wee1 degr inh	HIF activator	KLF5 inh	aSyn UTR inh	Platelet DG rel	Wee1 degr conf
O=C(Nc1ccccc1)Nc1cc(OCC(F)(F)F)cc(OCC(F)(F)F)c1	14*	-1	4	74*	-7	2
Cc1occc1C(=O)NCc1nc(-c2ccc(Cl)cc2)no1	x	0	-22	-3	5	x
CCCCNC(=O)NC12CC3CC(CC(C3)C1)C2	22*	0	-7	-12	11	3
CCCCCCc1cc2cc(C(=O)NCc3ccccc3)c(=N)oc2cc1O	-2	0	-23	-14	3	x
CCOCCCNC(=S)N1C2CCC1CC(NC(=O)NC13CC4CC(CC(C4)C1)C3)C2 (centres undefined)	12*	x	-14	15	12	5
O=C(c1ccc(F)cc1)n1ccc(-c2cnc(-c3ccccc3)s2)n1	15*	3	-115	-124	10	3
COC(=O)C(Cc1c[nH]c2ccccc12)NC(C)=O (centres undefined)	11*	0	-9	8	2	-2
